Assay outcomes (PubChem)
NALP3 yeast inh = NALP3 inflammasome inhibitors in reconstituted yeast, primary screen, luminescence, uHTS | Yeast reconstituted NLRP3/ASC/caspase-1, beta-gal luminescence, 24 h | inhibition, % at 10 µM | 330,000 compounds, 0.39% hits | AID 2825, 2010;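 active = inhibition of 50% or more; inactive = inhibition below 50%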;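 note: plate controls were induced DMSO wells for no effect and uninduced yeast grown without galactose for full effect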
TIM10 inh = growth inhibitors of isogenic TIM10 control yeast, primary screen, counter-screen for tim10-1 yeast inhibitor project, luminescence, uHTS; 330,000 compounds, 1.4% hits; inhibition, % at 10 µM; AID 463195, 2010; S. cerevisiae TIM10 strain growth, BacTiter-Glo luminescence, 24 h;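 active = inhibition of 40% or more at the single tested concentration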;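 note: wild-type TIM10 isogenic control strain grown at permissive 25 °C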
NALP1 yeast inh = NALP1 inflammasome inhibitors in reconstituted yeast, colorimetric, S. cerevisiae, triplicate retest; S. cerevisiae NALP1/ASC/caspase-1 growth, X-gal OD620, 72 h; inhibition, % at 10 µM; 280,000 compounds, 0.61% hits; AID 2071, 2009; in the data active = inhibition mostly above about 24%, no sharp cut-off; inactive = mostly below about 32%
tim10-1 inh = growth inhibitors of tim10-1 mutant yeast, primary screen, luminescence, uHTS; S. cerevisiae tim10-1 ts strain growth, BacTiter-Glo, 24 h; AID 463190, 2010; inhibition, % at 20 µM; 330,000 compounds, 2.2% hits;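 active = inhibition of at least 40%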;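 note: mutant grown at 25 °C; 0% = DMSO wells with yeast and 100% = wells holding no yeast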
tim23-1 inh = growth inhibitors of tim23-1 mutant yeast, primary screen, luminescence, uHTS; S. cerevisiae tim23-1 growth, BacTiter-Glo luminescence, 24 h; inhibition, % at 20 µM; 330,000 compounds, 1.3% hits; AID 463212, 2010;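 active = growth inhibition of the mutant yeast at or above 50%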;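 note: temperature-sensitive mutant grown at 25 °C; plate controls were DMSO-treated mutant yeast for no effect and medium wells lacking yeast for full effect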
NALP3 yeast conf = NALP3 inhibitors retested in yeast, confirmation, luminescence, single concentration; shares compounds with NALP3 yeast inh; yeast expressing human NALP3; inhibition, % at 10 µM; 1,300 compounds, 81% hits; in the data active = inhibition above about 48%
Casp1 ASC ctr = CASP1-PYCARD signaling inhibition in yeast, confirmatory test, counterassay for NLRP3 inhibitor program, one-dose; shares compounds with NALP3 yeast inh; yeast expressing Caspase-1-ASC, luminescence counter screen; inhibition, % at 10 µM; 1,000 compounds, 66% hits
NALP3 yeast rt = NALP3 inhibitors in yeast, repeat test, confirmation, luminescence, single concentration, retest; shares compounds with NALP3 yeast inh; yeast expressing human NALP3, luminescence read-out; inhibition, % at 10 µM; 1,000 compounds, 53% hits; AID 488794, 2010
The depositor's hits bear a star; x = no result given. Rows were chosen to be rich in hits. Some 4% of all compounds tested hit in one or more screens of this group. Cut-off read from the data, not from the text of the source, unless noted: active = inhibition above about 50%; inactive = the rest.

SMILES | NALP3 yeast inh | TIM10 inh | NALP1 yeast inh | tim10-1 inh | tim23-1 inh | NALP3 yeast conf | Casp1 ASC ctr | NALP3 yeast rt
Cc1sc2ncnc(Sc3nnnn3-c3ccccc3)c2c1C | 38.0 | 28.5 | 18.1 | 38.0 | 33.3 | x | x | x
Cc1ccc(CNC(=O)CN2CCC(C(N)=O)CC2)cc1 | 7.8 | -11.7 | -12.3 | 9.6 | -2.1 | x | x | x
CCCC(=O)N1CCN(c2nnc(-c3ccccc3)c3ccccc23)CC1 | 7.2 | -33.5 | 1.6 | -29.7 | -13.6 | x | x | x
COCCN1Cc2cc3cc(C)ccc3nc2SC1=Nc1cccc(OC)c1 | 26.9 | 8.6 | 0.5 | 5.4 | 26.8 | x | x | x
COc1ccc2c(=O)c3ccccc3oc2c1 | 57.0* | -3.9 | 22.6 | 4.5 | 19.4 | 68.5* | 47.5 | 45.4
COc1ccc(NC(=O)Cn2nnc(C(=O)Nc3ccc(F)c(Cl)c3)c2N)cc1 | -0.3 | -26.7 | 27.2 | -15.3 | 2.1 | x | x | x
Cc1ccc2ncccc2c1 | 11.7 | -2.7 | x | 13.5 | 6.0 | x | x | x
COc1ccc2[nH]cc(CCNC(=O)C3CCCO3)c2c1 (centres undefined) | 25.1 | 13.5 | 15.2 | -10.8 | 12.4 | x | x | x
N#Cc1nc(COc2cccc(Cl)c2)oc1N1CCCC1 | 51.2* | -7.4 | 22.8 | 22.8 | 19.8 | 65.3* | 54.9* | 44.0
Cc1cccc(NC(=O)c2ccc(S(=O)(=O)N3CCCCC3)cc2)c1 | 52.0* | 22.9 | 19.2 | 21.6 | 33.1 | 60.0* | 59.9* | 51.9*
CCc1noc(C)c1C(=O)Nc1nc2c(C)cccc2s1 | 58.8* | -5.8 | x | 6.0 | 27.0 | 74.1* | 68.7* | 55.0*
C[C@@H]1O[C@@H](O[C@@H]2C(=O)c3c(O)cc(O)cc3O[C@H]2c2ccc(O)c(O)c2)[C@H](O)[C@H](O)[C@H]1O | -3.9 | 8.0 | x | 0.1 | -3.7 | x | x | x
CN(C)NC(=S)Nc1cccc(C(F)(F)F)c1 | 13.3 | 3.7 | 10.2 | 16.0 | -5.3 | x | x | x
Nc1nonc1-n1nnc(C(=O)N/N=C/c2cccnc2)c1-c1ccccc1 | 12.6 | -10.4 | 11.7 | 16.7 | 5.7 | x | x | x
CC(C)C[C@]1(c2ccccc2)ON(c2ccccc2C(F)(F)F)C1=O | 8.0 | 3.1 | x | -25.6 | 20.7 | x | x | x
Cc1ccc(C)c(NC(=O)c2ccc(S(=O)(=O)C(F)F)cc2)c1 | 52.8* | -24.4 | 24.0 | -37.1 | 16.0 | 65.3* | 46.5 | 42.6
O=C1NC(=S)N/C1=C/c1ccc2ccccc2c1 | 6.5 | 12.2 | -10.7 | 15.9 | 7.3 | x | x | x
NC(=S)N/N=C/c1coc2ccc(O)cc2c1=O | 4.3 | 4.3 | 4.3 | 1.9 | -13.8 | x | x | x
CCCC1=C([O-])C2N=CC=CC2=[N+](c2ccccn2)C1=O (centres undefined) | 4.2 | 9.1 | 22.2 | 10.7 | 5.4 | x | x | x
NC(=S)Nc1cccc2cccnc12 | 34.7 | 3.8 | 18.9 | 21.2 | 22.8 | x | x | x
O=C(NCc1ccccc1)c1cccc(COc2ccccc2Cl)c1 | 10.6 | 21.4 | 10.9 | 33.6 | 34.4 | x | x | x
CC(C)N1CC(C(=O)Nc2cccc([N+](=O)[O-])c2)CC1=O (centres undefined) | 13.6 | 1.4 | -1.9 | -15.2 | -1.2 | x | x | x
COc1ccc(C2(C)CC(C)(C)Nc3ccccc32)cc1 (centres undefined) | 55.0* | 19.3 | 18.0 | -4.6 | 7.9 | 51.3* | 44.9 | 38.2
COc1ccc(CN2CCCC(C(=O)Nc3cccc(-n4cnnn4)c3)C2)c(C)c1C (centres undefined) | 7.0 | 7.8 | 8.4 | 6.8 | 5.0 | x | x | x
C[C@]12CC[C@H](O)CC1=CCC1C2CC[C@@]2(C)C1CCC21OCCO1 (some centres undefined) | 56.8* | 13.6 | x | 6.5 | 15.5 | 62.5* | x | x
SMILES | NALP3 yeast inh | TIM10 inh | NALP1 yeast inh | tim10-1 inh | tim23-1 inh | NALP3 yeast conf | Casp1 ASC ctr | NALP3 yeast rt
CCc1noc(C)c1C(=O)Nc1nc(-c2cccs2)cs1 | 55.7* | -11.4 | x | -3.0 | 25.7 | 70.7* | 62.5* | 60.5*
O=C(Cn1cnc2cc([N+](=O)[O-])ccc2c1=O)NC1CCS(=O)(=O)C1 (centres undefined) | 21.0 | 7.5 | 11.6 | -0.1 | -4.8 | x | x | x
C=CCSc1nnc(NC(=O)C23CC4CC(CC(NC(C)=O)(C4)C2)C3)s1 | 8.8 | 5.9 | 17.0 | 12.1 | 5.5 | x | x | x
CCCCCNC(=O)C(=O)C1C(=O)Nc2ccccc21 (centres undefined) | 52.3* | 5.8 | x | -40.4 | 3.0 | 70.7* | 42.8 | 51.1*
O=C(Nc1ccccn1)Nc1ccccc1Cl | 66.4* | -4.1 | 19.0 | 5.0 | 18.2 | 72.3* | 61.0* | 44.0
COc1ccccc1-c1sc2cc3c(cc2c1-c1ccc(OCCN2CCCCC2)cc1)OCO3 | 64.1* | 21.3 | x | -2.1 | 44.2 | 48.6* | 46.5 | 43.0
N#Cc1nc(COc2ccc(F)cc2)oc1N1CCCC1 | 68.4* | -0.6 | 17.0 | 9.6 | 12.7 | 40.4 | 65.2* | 54.1*
O=C(O)CC(CC(=O)NCC(O)c1ccccc1)c1ccccc1 (centres undefined) | 10.3 | 0.8 | 2.1 | -8.7 | 1.4 | x | x | x
NCCc1nnc(SCc2ccccc2Cl)o1 | 72.8* | -6.4 | -9.1 | -14.6 | 1.4 | 73.4* | 70.4* | 71.5*
CC(NC(=O)c1ccccc1F)C12CC3CC(CC(C3)C1)C2 (centres undefined) | 50.6* | 22.6 | x | 21.3 | 34.1 | 59.7* | 52.5* | 37.7
CN(C)c1ncc(CN2CCC(CO)(CCCc3ccccc3)CC2)s1 | 70.0* | -8.2 | 5.7 | -19.2 | -5.1 | 25.4 | x | x
O=C(Nc1ccc([N+](=O)[O-])cc1Cl)c1cc(Cl)ccc1O | 95.6* | 21.4 | x | 30.2 | 22.8 | 99.0* | 99.5* | 97.4*
CCc1noc(C)c1C(=O)Nc1nc2c(F)cc(F)cc2s1 | 72.2* | 25.2 | x | 28.6 | 40.3 | 76.0* | 78.8* | 67.1*
COc1ccc(C(=O)CSc2nnc(CNC(=O)c3ccccc3F)n2C)cc1OC | 6.3 | -13.0 | -4.4 | 4.8 | -7.4 | x | x | x
O=[N+]([O-])c1ccc(N2CCCC2)cc1N1CCCC1 | 58.2* | 0.3 | -8.6 | 5.9 | 22.1 | 52.5* | 63.3* | 52.6*
O=C1CSC(=S)N1c1cccc(O)c1 | 92.4* | 2.3 | 96.3* | 10.8 | 34.8 | 93.1* | 98.7* | 95.8*
CCCN(CCC)c1nc(-c2ccccn2)nc2ccccc12 | 50.0* | 31.7 | 21.2 | 16.9 | -20.8 | 75.5* | x | x
c1ccc(-c2nc(N3CCCCCC3)c3ccccc3n2)nc1 | 32.6 | 24.3 | 9.2 | 0.5 | -22.3 | x | x | x
CCN(CC)CCCN(C(=O)c1ccco1)c1nc(-c2ccc(C)cc2)cs1 | 15.0 | 14.3 | 16.0 | 23.1 | 5.1 | x | x | x
C=C1/C=C(\C)[C@](C)(O)C[C@H](O)CC(=O)[C@H](O)[C@@H](O)[C@H](C)C[C@H](C)OC(=O)/C(C)=C/CC/C=C/[C@@H]2O[C@H]2C[C@H](C)C1 | 83.2* | 32.0 | x | -33.3 | 4.4 | 88.7* | x | x
CCC(=O)N1CCN(CCN=CC2=C(O)CC(c3cccs3)CC2=O)CC1 (centres undefined) | 55.7* | -15.1 | -3.9 | -24.5 | -9.8 | 55.9* | 44.9 | 44.6
